Data: the supplement of paper PMC3334620
Over roughly 33,000 sequences, “E-score (-0.5 to 0.5)” has its median near -0.012; the highest 2% begin near 0.27. The sample as a whole holds a higher share of the highest values than the screen did.

target: T1, Vhr1 (UniProt P40522); test: PBM E-score (8-mer binding enrichment) (E-score (-0.5 to 0.5)); higher = stronger / more preferred TF binding; settings: protein concentration: 200 nM; construct: GST-full length
T1 sequence: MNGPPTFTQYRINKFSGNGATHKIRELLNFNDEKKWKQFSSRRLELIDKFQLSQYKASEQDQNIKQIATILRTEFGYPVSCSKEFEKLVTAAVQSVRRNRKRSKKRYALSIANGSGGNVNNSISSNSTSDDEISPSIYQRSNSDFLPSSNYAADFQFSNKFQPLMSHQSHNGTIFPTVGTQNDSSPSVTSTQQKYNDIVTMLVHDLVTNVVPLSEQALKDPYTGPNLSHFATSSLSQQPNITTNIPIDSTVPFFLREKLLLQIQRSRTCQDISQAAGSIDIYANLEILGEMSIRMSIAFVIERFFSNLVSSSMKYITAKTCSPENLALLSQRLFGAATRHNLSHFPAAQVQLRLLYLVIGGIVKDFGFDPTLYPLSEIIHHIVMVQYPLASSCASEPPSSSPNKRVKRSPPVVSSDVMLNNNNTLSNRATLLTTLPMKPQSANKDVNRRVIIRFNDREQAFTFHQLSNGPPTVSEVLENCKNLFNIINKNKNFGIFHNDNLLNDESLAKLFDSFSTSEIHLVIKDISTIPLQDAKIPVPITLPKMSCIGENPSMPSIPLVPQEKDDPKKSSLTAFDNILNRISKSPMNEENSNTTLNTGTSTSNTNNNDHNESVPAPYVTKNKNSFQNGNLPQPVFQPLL
Outline: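 Yeast transcription factors carrying a GST tag, as full-length proteins or DNA-binding domains, were produced by PURExpress in vitro transcription/translation. About 100-200 nM protein was applied to universal all-10-mer Agilent arrays, double-stranded by primer extension on fresh or once-stripped slides. Bound protein was detected with fluorescent anti-GST, and scans were normalised with masliner. The Universal PBM Analysis Suite gave each ungapped eight-base word, pooled with its reverse complement, an E-score, a modified Wilcoxon-Mann-Whitney statistic.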

Sequence	PBM E-score
AATCATCA	0.374
CTTAGTAA	-0.0159
CTGATTCC	0.261
CTCAGTCC	-0.0479
AAATGAAT	-0.0848
GATCCCTA	-0.0993
AGGCAAAG	-0.192
ATACTGTA	0.224
CTAGGGGC	-0.146
GATTTCCA	0.0482
CAAGAGTA	0.167
CATTCAGA	0.0364
TACAGTCA	0.294
AGCTCCCT	-0.235
ACTCACGA	0.243
GGGATGAC	0.323
CATTCACG	-0.114
CTGGAGTA	-0.0097
CCTCACCG	0.113
GGAGGGGA	0.219
GGAACCAA	0.171
CCTCATCG	0.0284
GGGATTCA	0.134
TCTGCCAA	-0.205
CCGTCACC	-0.114

Sequence	PBM E-score
CATCCGAG	0.15
AATCAAAT	-0.0562
CTACTCAG	0.153
ATCTAAAA	0.0219
ATCTGTAC	0.0611
GTGGTAAC	-0.0602
AACAGCAT	0.0405
AGCAAGGG	-0.0155
ACCCACAT	0.271
ATTCAGCG	-0.0101
AGTATGAT	0.271
CGGCCAAC	0.0556
CCGTTCAG	-0.184
AACTCCGC	-0.0635
AGTCATAA	0.344
GATATCGA	-0.0237
AGTCTACC	-0.0695
TATACCCA	0.0126
ATACTGAG	0.302
ACTGATTA	0.147
ATAGTCAT	0.411
CAATCAGC	0.193
CATATATA	0.256
ATTCACTG	-0.0337
AGTAGGCA	0.154

Sequence	PBM E-score
TGATTCCA	0.364
AGTCGGCC	0.278
CATACCCA	0.271
CATGAGCC	0.159
AACTACTA	0.078
AGTCAGTG	0.375
ACAGAGTG	0.0123
GACTATCA	0.0818
AGTGACGG	0.00494
TACGGCGA	0.0569
GGAAACGA	0.0811
GAGTATGA	0.228
CCATATCA	0.0898
CGCACGCC	0.167
CACTAATC	0.19
CCGAGAGC	-0.0932
CGCAGTCC	0.0797
ACAGTCAG	0.228
CGGATCTA	-0.0646
GCAGCTTA	-0.0202
AGTGTCGC	0.138
CTTCATGA	0.145
GACACAGC	0.129
CTCACACC	0.0809
TAATCAAA	0.101

Sequence	PBM E-score
ACACTATG	0.292
CACATGAG	0.065
CACAGTCA	0.244
GACTACAC	0.315
CGTGACTA	0.419
GAGACACA	0.14
TCACACCA	0.17
CTGCCCCA	0.0236
AGTCACGA	0.411
ACGCGAAA	-0.0435
CTGATTTC	-0.00794
ATCATGCC	0.0697
GCCCGCCA	0.13
GGAAAGCC	-0.0802
GTATCATA	0.288
GGTCGAAC	0.00191
GAGGTGTA	-0.038
GCTTAAAA	-0.0463
TGCAGCAA	0.114
CAAATCAG	-0.0128
AGTCAACT	0.144
AAATAATT	0.0111
ATACTGTG	0.0981
CCGCGCAA	-0.026
ACTTCGGA	-0.00447

Sequence	PBM E-score
ATCTCCAT	0.0116
CAACTATC	0.125
AGAGCGCT	-0.249
ATCTCATC	0.0646
ACGTGATG	0.00697
ACCGCCCT	-0.0373
AACGCGTC	-0.137
GCTATGAC	0.201
ATTTTAGC	-0.141
ATATATAA	0.247
CCAATTCG	-0.173
CAGCGCAC	-0.152
AACTAGAA	-0.115
CAACAACG	0.087
AATGAGAC	-0.113
GCACACAC	0.178
CCTTAGAC	-0.16
GTAGCGAA	-0.027
CATCTGGA	0.0944
CTAGTCAA	0.124
CGCTGCCA	-0.0656
GAGTCAAA	0.312
CTGTGTGA	0.306
CTCATGAC	0.326
AAAGTCAG	0.119

Sequence	PBM E-score
AGCCACAT	0.22
AAAGTAGG	-0.0386
GAGTCGAC	0.294
CATCATAG	0.266
CCAGGTTA	-0.0596
GCACTACC	-0.0106
ATGTCATC	0.0412
AATAGGGC	-0.124
CAGTCATG	0.406
AGTAGTGA	0.106
ACCCCAAG	-0.0964
AGTAGTCA	0.401
AATCAAGT	0.174
CCCCACCG	0.188
ACTCAGTA	0.281
GTCACACA	0.303
CTGAGTCC	0.292
AACACCAC	0.0462
CAGACTCG	0.0994
CTACCTGC	-0.0175
ATTGCTTG	-0.00443
CATGCTGA	0.275
TAATCACA	0.222
CGTCGACC	-0.00578
GGCGGGAA	-0.0569

Sequence	PBM E-score
GGTCACAA	0.0224
CAGCAGCG	-0.0154
GAATCATA	0.397
CAAGTGAC	-0.00136
CCGACTCG	0.238
AGGAGTCG	0.339
GAGCCAAC	-0.0688
TCATAACA	0.272
AATTGTGG	0.00128
GGCACATA	0.13
CGATTCCA	0.0812
AGTATATG	0.239
CACTCCTC	0.183
AATCACCG	0.266
AAACCATC	0.273
ACAAGTCA	0.174
GCATTGAA	-0.0212
AGGTAATC	0.104
AGCTAAAG	-0.21
GGATTCAA	-0.0312
ATTGACTC	0.3
AAGGGGCG	-0.0512
ATCACCCA	0.223
CTTCTTAC	-0.221
TAGACTCA	0.221

Sequence	PBM E-score
AGTCGCTA	0.174
ACGTCCAG	-0.147
AGCGACTA	0.211
CGTCAGCC	0.044
ATGTGTCC	0.157
ACGTGTTC	-0.219
CACACCTC	0.285
CGGCACGC	-0.0534
GCTTGCAC	-0.0624
CTTGCTGC	-0.113
GCTAGAAA	-0.0866
ACCGCCCG	-0.058
ACGGTCAT	0.156
AGTAGTAA	0.0586
AGGATTGG	-0.0691
CATGGGAC	0.02
CGCGGCTA	-0.0223
AGTCATTC	0.384
AAGAGTCT	0.00073
CGTCACAG	0.152
AAAGCCAT	-0.0236
GGTGATGA	0.233
ACCCTACC	0.00399
AACTCGTA	0.0622
CTCCCGCC	0.0303

Sequence	PBM E-score
GAGATTTA	-0.176
TGTACACA	0.0228
CAGGGGCG	0.301
GACTCAGC	0.404
GGGCTGGA	-0.0152
AGCAATAA	-0.0386
GACAGCTC	-0.0639
ACATGAGT	0.279
AATCATGG	0.387
AATGCTCA	0.021
CACATGAA	0.0563
TACGAGCA	-0.0868
AAAAGCCA	-0.0583
GTAGCATA	0.079
AATTCTTC	-0.211
CTTAGTCA	0.376
CCGGGTGA	0.208
TCTTCACA	0.0437
AGGAGGGG	0.284
